Reference: PubChem BioAssay AID1259418 (Broad Institute, 2018)
Hit rate of the full screen: of about 3,400 compounds, about 840 (25%) were called active. Inconclusive results (about 11%) are left out. A selection follows. Measured potencies and affinities stand elsewhere. Unmarked numbers belong to inactive results.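 The calls were made as follows: active = fitted half-maximal concentration of signal decrease at or below twice the sample's top tested concentration; inconclusive = flat curve between -70 and -30 percent, or poor fit; inactive = flat within 30 percent, signal rise, or potency above limit.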

test: T. gondii growth inhibition with IFN-gamma, dose response, cell-based, ME49Luc, HeLa, luciferase, 72 h (AID 1259418); settings: T. gondii ME49Luc in IFN-y HeLa, active compounds read low, -100% = high-dose IFN-γ control wells; at 19.5 µM unless noted

Structure (SMILES)	max activity
CCc1ccc(C(=O)N2CCC3(CC2)Nc2cc(OC)ccc2-n2cccc23)cc1	8.15% [at 0.68 µM]
CC(=O)N1CCC(N(C)Cc2cc(C(C)(C)C)n[nH]2)CC1	35.9%
COc1ccc(-c2noc(-c3nnn(Cc4nc(-c5ccccc5OC)oc4C)c3C)n2)cc1	15.5% [at 5 µM]
COc1cc(OC)cc(C(=O)N2CSC[C@@H]2C(=O)NCCc2csc(-c3ccccc3)n2)c1	23.7%
COc1ccc(S(=O)(=O)N2CCc3nc(-c4cccc(OC)c4)sc3C2)cc1	-10.4% [at 0.16 µM]
COc1cccc(-c2nc3c(s2)CN(S(=O)(=O)c2cccc(C)c2)CC3)c1	-6.22% [at 2.6 µM]
CCc1ccccc1S(=O)(=O)N1CCc2nc(-c3cccc(OC)c3)sc2C1	-7.33% [at 0.35 µM]
COc1ccc(-c2nc3c(s2)CN(S(=O)(=O)c2cccc(Cl)c2C)CC3)cc1	10.3% [at 10 µM]
CCc1ccccc1S(=O)(=O)N1CCc2nc(-c3ccccc3)sc2C1	115% [at 10 µM]
COc1ccc(-c2nc3c(s2)CN(S(=O)(=O)c2cc(OC)ccc2OC)CC3)cc1	28%
COc1cccc(-c2nc3c(s2)CN(S(=O)(=O)c2cc(C)cc(C)c2)CC3)c1	-33.8% [at 0.16 µM]
COc1cccc(-c2nc3c(s2)CN(S(=O)(=O)c2ccccc2Cl)CC3)c1	5.54% [at 10 µM]
Cc1ccc(-c2nc(CSc3nc4c(c(=O)[nH]3)CN(Cc3ccc(Cl)cc3)CC4)c(C)o2)cc1	23.9%
O=C(Cn1cccc1-c1nc(-c2ccc(Cl)cc2)cs1)N1CCC2(CC1)OCCO2	-6.36% [at 10 µM]
O=C1CCc2cc(S(=O)(=O)N3CCN(c4ccc(F)cc4)CC3)cc3c2N1CCC3	10.7% [at 2.6 µM]
CCOC(=O)c1cccc(NC(=O)Nc2ccc(-c3nc(-c4ccc(C)cc4)co3)cc2)c1	67.3%
COc1ccc(-c2nc3c(s2)CN(C(=O)Nc2ccc(Br)cc2)CC3)cc1	26.4% [at 10 µM]
Cc1nc(-c2ccccc2)sc1C(=O)Nc1ccc(-n2c(C)nc3ccccc3c2=O)cc1	-25.8%
CC1CCN(C(=O)c2ccc(-c3csc(C4CC4)n3)cc2)CC1	6.7%
CCN1C(=O)CCc2cc(NC(=O)Cc3c(F)cccc3Cl)ccc21	7.81%
O=C(Nc1ccc(-c2nc(-c3ccccc3)co2)cc1)c1ccc(Br)o1	25.6%
Cc1ccc2c(c1C)-n1cccc1C1(CCN(C(=O)c3cccs3)CC1)N2	-15.1% [at 5 µM]
COc1ccc(-c2nc(N3CCC(C)CC3)c3ccccc3n2)cc1	21.8%
COc1ccc(OCC(=O)N2CCC[C@@H]2C(=O)NCCc2csc(-c3ccccc3)n2)cc1	10.2% [at 0.16 µM]

Structure (SMILES)	max activity
COc1ccc(-c2nc(NCCN3CCN(c4ccc(OC)cc4)CC3)c3ccccc3n2)cc1	15.4% [at 0.16 µM]
COc1ccc(-c2nc(NCCCN3CCCC3)c3ccccc3n2)cc1	15.7%
COc1ccc(-c2nc(NCCCN3CCN(c4cc(C)ccc4C)CC3)c3ccccc3n2)cc1	21.7%
COc1ccc(-c2nc(NCCCN3CCN(c4ccc(F)cc4)CC3)c3ccccc3n2)cc1	-17.2% [at 0.35 µM]
CCCN1CCN(CCCNc2nc(-c3ccc(Cl)cc3)nc3ccccc23)CC1	-50.1% [at 1.35 µM]
COc1ccc(N2CCN(CCNc3nc(-c4ccc(Cl)cc4)nc4ccccc34)CC2)cc1	22% [at 0.68 µM]
O=C(NCCc1csc(-c2ccccc2)n1)[C@H]1CCCN1C(=O)c1cccc(Cl)c1	-10.8% [at 0.35 µM]
Cc1cccc(-c2nc(Cn3nnc(-c4nc(-c5cccc(F)c5)no4)c3C)c(C)o2)c1	-7.79% [at 1.35 µM]
COc1ccccc1-c1nc(Cn2nnc(-c3nc(-c4ccccc4C)no3)c2C)c(C)o1	11.1% [at 0.16 µM]
COc1ccc(-c2nc(NCc3ccccc3Cl)c3ccccc3n2)cc1	7.56% [at 0.16 µM]
COc1ccccc1CNC(=O)CC1N=C2c3ccccc3N=C(SCC#N)N2C1=O (configuration not stated)	42.4% [at 10 µM]
COc1cc(OC)cc(-c2noc(-c3nnn(Cc4nc(-c5ccc(C)cc5)oc4C)c3C)n2)c1	10.5% [at 0.16 µM]
CC1CCCCN1C(=O)c1ccnn1-c1ccc2ccc(-c3ccccc3)cn12 (configuration not stated)	31.6%
Cc1ccc(NC(=O)N2CCN(Cc3nc(-c4ccccc4C)oc3C)CC2)cc1C	8.71% [at 0.68 µM]
COc1ccc(-c2nc(NCCCN3CCC(Cc4ccccc4)CC3)c3ccccc3n2)cc1	-19.1% [at 0.35 µM]
CCC(CN1CCOCC1)Nc1nc(-c2ccc(OC)cc2)nc2ccccc12 (configuration not stated)	27.4%
O=C(NCCc1c[nH]c2ccccc12)c1cc(-c2ccccn2)nc2ccccc12	15.3% [at 0.68 µM]
CCCc1ccc(S(=O)(=O)N2CCc3nc(-c4ccc(OCC)cc4)sc3C2)cc1	88.1%
Cc1ccc(CN2CC[C@H]3CO[C@@H](CNC(=O)C4CC4)[C@@H]3C2)cc1	18.5%
O=C1N(CC2CC2)CCC12CCCN(Cc1cncc(Cl)c1)CC2 (configuration not stated)	33.7%
COc1cccc(N(Cc2nc(-c3ccc(OC(C)C)cc3)oc2C)S(=O)(=O)c2ccccc2)c1	4.32% [at 10 µM]
COc1cccc(N(Cc2nc(-c3ccc(C)cc3)oc2C)S(=O)(=O)c2ccccc2)c1	-10.4% [at 10 µM]
COc1ccc(CNC(=O)CC2N=C3c4ccccc4N=C(SCc4cc(=O)n5ccccc5n4)N3C2=O)cc1 (configuration not stated)	19.7% [at 2.6 µM]
